# Measurements as given in PMC7862700, “An all-to-all approach to the identification of sequence-specific readers for epigenetic DNA modifications on cytosine”.
# How the values were obtained:
# Assay in all cases: DAPPL (digital affinity profiling via proximity ligation, sequencing); 10 mM Tris-HCl pH 7.5, 50 mM NaCl, 1 mM DTT, 4% glycerol, room temperature, 30 min; GST-TFs on glutathione beads, 16-mer random dsDNA library, 0.1% formaldehyde crosslink after washing; high values mean tight binding
# FLI1 = target: T1, FLI1 (Homo sapiens, UniProt Q01543 1-452); conditions: protein: recombinant; tags: N-terminal GST; dsDNA, one strand shown
# T1 sequence: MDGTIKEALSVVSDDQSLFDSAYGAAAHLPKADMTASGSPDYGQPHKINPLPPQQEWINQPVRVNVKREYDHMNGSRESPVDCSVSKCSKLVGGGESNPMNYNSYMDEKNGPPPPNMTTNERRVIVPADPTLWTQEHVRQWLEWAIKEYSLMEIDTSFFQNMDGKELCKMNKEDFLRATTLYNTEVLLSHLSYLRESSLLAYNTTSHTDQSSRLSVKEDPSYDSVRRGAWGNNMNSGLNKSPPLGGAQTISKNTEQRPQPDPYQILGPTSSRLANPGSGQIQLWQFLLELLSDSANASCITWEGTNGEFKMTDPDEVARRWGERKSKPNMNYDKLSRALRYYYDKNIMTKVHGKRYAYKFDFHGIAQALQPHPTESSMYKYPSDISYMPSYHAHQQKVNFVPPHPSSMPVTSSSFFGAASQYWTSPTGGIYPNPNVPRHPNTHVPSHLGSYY
# Summary of the method: (§1)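 Sequencing on an Illumina NextSeq500 followed washing, crosslinking with 0.1% formaldehyde, proximity ligation (BsaI/T4 ligase, 1 h, 37 °C) and PCR amplification of pools that had been incubated for 30 min at room temperature with 200 nmole of a random double-stranded 16-mer DNA library in Tris/NaCl/DTT/glycerol buffer. Each pool held DNA-barcoded human transcription factors, expressed in yeast as GST fusions and captured on glutathione beads, plus a tag-only sample. Binding signal is a hexamer's read frequency for a factor divided by its frequency in the tag-only sample.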
# ELK1 = target: T2, ELK1 (Homo sapiens, UniProt P19419 1-428); conditions: protein: recombinant; tags: N-terminal GST; dsDNA, one strand shown
# T2 sequence: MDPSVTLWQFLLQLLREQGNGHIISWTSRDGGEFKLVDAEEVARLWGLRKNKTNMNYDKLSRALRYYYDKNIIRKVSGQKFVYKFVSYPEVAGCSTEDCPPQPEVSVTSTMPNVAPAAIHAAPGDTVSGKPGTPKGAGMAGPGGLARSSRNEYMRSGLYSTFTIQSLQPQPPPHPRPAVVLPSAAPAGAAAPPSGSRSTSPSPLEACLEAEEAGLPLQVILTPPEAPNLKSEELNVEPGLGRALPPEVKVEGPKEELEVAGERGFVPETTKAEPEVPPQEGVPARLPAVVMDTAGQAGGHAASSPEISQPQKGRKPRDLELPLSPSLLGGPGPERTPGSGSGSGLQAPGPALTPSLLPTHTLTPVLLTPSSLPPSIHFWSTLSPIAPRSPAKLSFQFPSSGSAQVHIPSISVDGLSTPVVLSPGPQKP
# Summary of the method: as §1
# GABPA = target: T3, GABPA (Homo sapiens, UniProt Q06546 1-454); conditions: protein: recombinant; tags: N-terminal GST; dsDNA, one strand shown
# T3 sequence: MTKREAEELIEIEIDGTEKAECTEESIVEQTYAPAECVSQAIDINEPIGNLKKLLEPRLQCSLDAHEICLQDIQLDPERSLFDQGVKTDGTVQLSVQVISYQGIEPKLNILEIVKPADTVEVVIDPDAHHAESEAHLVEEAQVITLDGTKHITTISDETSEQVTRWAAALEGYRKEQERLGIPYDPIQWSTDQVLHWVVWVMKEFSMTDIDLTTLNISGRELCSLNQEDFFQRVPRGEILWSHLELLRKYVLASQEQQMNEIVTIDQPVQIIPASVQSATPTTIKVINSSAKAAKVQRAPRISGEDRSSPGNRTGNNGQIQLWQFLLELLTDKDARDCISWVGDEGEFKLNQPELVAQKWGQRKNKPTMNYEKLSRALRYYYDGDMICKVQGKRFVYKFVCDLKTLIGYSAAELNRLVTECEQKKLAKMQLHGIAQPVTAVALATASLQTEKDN
# Summary of the method: as §1
# ERG = target: T4, ERG (Homo sapiens, UniProt P11308 1-479); conditions: protein: recombinant; tags: N-terminal GST; dsDNA, one strand shown
# T4 sequence: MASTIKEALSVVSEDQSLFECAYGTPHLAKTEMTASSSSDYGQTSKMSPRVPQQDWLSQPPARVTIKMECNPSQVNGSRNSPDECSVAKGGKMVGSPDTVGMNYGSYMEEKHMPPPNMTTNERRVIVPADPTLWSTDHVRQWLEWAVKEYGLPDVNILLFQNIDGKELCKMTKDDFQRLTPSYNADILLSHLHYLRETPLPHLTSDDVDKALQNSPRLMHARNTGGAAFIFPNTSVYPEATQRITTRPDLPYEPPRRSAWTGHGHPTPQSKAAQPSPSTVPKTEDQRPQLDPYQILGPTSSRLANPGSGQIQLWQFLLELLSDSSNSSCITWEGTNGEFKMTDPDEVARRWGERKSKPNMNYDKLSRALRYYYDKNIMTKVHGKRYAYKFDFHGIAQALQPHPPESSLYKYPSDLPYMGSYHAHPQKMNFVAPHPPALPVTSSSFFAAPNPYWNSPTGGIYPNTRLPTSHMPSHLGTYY
# Summary of the method: as §1
# ELF1 = ELF1 (Homo sapiens, UniProt P32519 1-619); conditions: protein: recombinant; tags: N-terminal GST; dsDNA, one strand shown
# Chain of ELF1 (P32519 whole entry): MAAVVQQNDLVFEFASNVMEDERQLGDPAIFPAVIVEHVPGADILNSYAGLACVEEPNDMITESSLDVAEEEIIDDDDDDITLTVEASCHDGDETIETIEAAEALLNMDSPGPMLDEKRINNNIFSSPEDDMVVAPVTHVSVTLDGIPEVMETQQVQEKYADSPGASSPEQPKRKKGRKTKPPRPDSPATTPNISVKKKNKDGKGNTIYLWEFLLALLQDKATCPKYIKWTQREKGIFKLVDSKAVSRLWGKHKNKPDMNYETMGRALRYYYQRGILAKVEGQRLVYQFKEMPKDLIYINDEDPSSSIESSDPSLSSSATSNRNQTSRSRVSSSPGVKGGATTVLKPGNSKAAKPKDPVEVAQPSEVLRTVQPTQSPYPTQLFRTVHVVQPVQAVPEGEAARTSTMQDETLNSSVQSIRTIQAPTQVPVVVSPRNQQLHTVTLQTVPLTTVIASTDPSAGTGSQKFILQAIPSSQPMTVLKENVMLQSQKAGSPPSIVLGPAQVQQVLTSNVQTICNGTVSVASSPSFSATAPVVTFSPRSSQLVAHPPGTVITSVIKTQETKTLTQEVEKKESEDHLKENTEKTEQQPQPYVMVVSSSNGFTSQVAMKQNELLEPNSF
# Summary of the method: as §1
# EHF = target: T5, EHF (Homo sapiens, UniProt Q9NZC4 1-300); conditions: protein: recombinant; tags: N-terminal GST; dsDNA, one strand shown
# T5 sequence: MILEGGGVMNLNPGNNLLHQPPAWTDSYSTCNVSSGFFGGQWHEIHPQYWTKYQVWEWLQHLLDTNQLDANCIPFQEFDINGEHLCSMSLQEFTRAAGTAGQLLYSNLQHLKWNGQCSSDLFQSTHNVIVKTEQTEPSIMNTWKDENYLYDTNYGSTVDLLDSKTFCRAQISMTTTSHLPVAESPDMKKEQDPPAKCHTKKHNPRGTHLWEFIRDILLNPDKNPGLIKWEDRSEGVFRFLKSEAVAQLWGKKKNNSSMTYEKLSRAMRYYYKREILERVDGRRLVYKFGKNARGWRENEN
# Summary of the method: as §1
# SPI1 = SPI1 (Homo sapiens, UniProt P17947 1-270); conditions: protein: recombinant; tags: N-terminal GST; dsDNA, one strand shown
# Summary of the method: as §1
# SPIB = SPIB (Homo sapiens, UniProt Q01892 1-262); conditions: protein: recombinant; tags: N-terminal GST; dsDNA, one strand shown
# Chain of SPIB (Q01892 whole entry): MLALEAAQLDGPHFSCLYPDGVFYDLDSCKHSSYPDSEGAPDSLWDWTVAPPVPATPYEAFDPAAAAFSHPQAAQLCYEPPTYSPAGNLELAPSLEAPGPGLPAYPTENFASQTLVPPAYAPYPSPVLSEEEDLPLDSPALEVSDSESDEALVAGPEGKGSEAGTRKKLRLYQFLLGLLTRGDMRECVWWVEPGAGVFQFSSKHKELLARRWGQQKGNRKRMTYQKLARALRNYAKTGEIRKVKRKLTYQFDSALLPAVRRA
# Summary of the method: as §1
# ELK3 = target: T6, ELK3 (Homo sapiens, UniProt P41970 1-407); conditions: protein: recombinant; tags: N-terminal GST; dsDNA, one strand shown
# T6 sequence: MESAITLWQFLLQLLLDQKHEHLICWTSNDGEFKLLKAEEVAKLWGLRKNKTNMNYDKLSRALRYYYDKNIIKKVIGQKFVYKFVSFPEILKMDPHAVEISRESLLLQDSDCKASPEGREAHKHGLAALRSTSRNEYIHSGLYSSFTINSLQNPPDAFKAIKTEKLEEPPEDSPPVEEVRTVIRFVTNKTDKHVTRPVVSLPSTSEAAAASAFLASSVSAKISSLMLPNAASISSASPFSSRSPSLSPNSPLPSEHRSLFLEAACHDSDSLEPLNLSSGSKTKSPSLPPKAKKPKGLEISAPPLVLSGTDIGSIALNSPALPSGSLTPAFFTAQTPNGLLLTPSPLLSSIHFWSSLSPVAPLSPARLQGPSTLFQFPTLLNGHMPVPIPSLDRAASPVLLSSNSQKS
# Summary of the method: as §1
# FEV = target: T7, FEV (Homo sapiens, UniProt Q99581 1-238); conditions: protein: recombinant; tags: N-terminal GST; dsDNA, one strand shown
# T7 sequence: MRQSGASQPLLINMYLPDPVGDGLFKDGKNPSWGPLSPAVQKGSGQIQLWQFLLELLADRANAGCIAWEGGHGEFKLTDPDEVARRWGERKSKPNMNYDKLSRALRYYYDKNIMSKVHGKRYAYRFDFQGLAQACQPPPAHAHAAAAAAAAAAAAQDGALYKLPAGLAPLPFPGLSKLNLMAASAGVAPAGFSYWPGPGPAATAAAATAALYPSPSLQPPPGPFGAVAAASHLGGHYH
# Summary of the method: as §1
# ETV5 = ETV5 (Homo sapiens, UniProt P41161 1-510); conditions: protein: recombinant; tags: N-terminal GST; dsDNA, one strand shown
# Chain of ETV5 (P41161 whole entry): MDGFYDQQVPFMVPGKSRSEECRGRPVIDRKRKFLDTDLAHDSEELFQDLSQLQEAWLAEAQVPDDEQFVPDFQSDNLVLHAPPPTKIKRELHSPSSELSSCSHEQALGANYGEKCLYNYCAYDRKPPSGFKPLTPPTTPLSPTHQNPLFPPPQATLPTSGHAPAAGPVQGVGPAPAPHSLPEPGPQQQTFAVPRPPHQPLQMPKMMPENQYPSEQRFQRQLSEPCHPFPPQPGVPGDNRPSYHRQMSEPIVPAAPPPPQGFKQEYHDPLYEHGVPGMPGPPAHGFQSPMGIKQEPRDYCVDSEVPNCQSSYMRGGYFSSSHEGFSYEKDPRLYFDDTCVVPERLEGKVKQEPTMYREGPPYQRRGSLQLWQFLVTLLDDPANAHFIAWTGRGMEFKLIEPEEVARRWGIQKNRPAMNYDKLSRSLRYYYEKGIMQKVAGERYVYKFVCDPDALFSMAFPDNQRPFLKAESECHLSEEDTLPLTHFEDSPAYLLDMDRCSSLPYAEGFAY
# Summary of the method: as §1
# HSF1 = HSF1 (Homo sapiens, UniProt Q00613 1-529); conditions: protein: recombinant; tags: N-terminal GST; chain copies: 3; dsDNA, one strand shown
# Chain of HSF1 (Q00613 whole entry): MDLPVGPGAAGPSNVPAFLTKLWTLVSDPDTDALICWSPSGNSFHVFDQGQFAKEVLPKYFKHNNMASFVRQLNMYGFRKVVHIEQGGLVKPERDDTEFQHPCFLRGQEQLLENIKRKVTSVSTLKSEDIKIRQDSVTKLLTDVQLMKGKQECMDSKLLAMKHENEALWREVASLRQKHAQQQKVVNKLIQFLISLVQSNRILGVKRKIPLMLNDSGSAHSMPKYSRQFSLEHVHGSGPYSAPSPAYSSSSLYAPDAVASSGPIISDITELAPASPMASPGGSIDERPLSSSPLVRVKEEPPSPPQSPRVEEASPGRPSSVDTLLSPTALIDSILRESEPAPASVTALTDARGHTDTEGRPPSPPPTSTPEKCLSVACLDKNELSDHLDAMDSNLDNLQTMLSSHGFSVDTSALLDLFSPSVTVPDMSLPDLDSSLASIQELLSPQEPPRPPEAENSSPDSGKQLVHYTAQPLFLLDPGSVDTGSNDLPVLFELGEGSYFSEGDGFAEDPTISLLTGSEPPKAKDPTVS
# Summary of the method: as §1
# SPIC = target: T8, SPIC (Homo sapiens, UniProt Q8N5J4 1-248); conditions: protein: recombinant; tags: N-terminal GST; dsDNA, one strand shown
# T8 sequence: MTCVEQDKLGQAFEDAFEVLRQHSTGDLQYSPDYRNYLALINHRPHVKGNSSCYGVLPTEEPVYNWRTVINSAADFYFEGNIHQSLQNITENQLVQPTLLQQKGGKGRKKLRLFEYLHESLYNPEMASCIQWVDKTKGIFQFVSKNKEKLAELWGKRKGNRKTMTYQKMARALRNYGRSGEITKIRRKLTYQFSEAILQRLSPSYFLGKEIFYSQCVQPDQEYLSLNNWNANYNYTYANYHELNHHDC
# Summary of the method: as §1
# ELF4 = ELF4 (Homo sapiens, UniProt Q99607 1-663); conditions: protein: recombinant; tags: N-terminal GST; dsDNA, one strand shown
# Chain of ELF4 (Q99607 whole entry): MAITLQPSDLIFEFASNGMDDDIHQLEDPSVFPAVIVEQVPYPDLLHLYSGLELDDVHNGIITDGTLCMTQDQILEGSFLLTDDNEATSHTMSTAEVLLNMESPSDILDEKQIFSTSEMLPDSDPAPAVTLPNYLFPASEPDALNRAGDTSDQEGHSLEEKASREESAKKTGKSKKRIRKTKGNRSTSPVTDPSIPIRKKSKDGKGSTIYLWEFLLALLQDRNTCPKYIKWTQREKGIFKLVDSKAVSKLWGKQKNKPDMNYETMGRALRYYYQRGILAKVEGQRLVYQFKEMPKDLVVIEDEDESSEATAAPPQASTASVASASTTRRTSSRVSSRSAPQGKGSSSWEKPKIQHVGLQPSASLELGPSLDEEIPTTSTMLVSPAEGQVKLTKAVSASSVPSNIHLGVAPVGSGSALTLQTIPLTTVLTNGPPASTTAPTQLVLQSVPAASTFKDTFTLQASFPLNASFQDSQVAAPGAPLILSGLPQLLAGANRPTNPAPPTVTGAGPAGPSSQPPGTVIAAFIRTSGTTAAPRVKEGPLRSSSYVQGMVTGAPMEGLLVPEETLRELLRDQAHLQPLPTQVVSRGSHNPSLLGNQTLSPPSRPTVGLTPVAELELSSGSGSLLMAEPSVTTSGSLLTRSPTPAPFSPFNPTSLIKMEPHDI
# Summary of the method: as §1
# ELK4 = target: T9, ELK4 (Homo sapiens, UniProt P28324-2 1-405); conditions: protein: recombinant; tags: N-terminal GST; dsDNA, one strand shown
# T9 sequence: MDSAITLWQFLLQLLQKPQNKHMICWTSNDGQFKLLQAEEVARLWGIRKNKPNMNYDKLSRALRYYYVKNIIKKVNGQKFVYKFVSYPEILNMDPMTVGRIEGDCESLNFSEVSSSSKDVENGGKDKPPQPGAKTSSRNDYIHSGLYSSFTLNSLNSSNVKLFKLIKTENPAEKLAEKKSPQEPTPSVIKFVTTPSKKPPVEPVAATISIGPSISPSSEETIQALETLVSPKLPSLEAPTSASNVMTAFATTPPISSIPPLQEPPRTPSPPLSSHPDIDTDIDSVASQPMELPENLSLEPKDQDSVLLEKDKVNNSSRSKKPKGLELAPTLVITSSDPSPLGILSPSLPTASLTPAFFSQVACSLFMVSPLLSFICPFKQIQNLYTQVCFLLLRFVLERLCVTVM
# Summary of the method: as §1
# ETV2 = target: T10, ETV2 (Homo sapiens, UniProt O00321 1-342); conditions: protein: recombinant; tags: N-terminal GST; dsDNA, one strand shown
# T10 sequence: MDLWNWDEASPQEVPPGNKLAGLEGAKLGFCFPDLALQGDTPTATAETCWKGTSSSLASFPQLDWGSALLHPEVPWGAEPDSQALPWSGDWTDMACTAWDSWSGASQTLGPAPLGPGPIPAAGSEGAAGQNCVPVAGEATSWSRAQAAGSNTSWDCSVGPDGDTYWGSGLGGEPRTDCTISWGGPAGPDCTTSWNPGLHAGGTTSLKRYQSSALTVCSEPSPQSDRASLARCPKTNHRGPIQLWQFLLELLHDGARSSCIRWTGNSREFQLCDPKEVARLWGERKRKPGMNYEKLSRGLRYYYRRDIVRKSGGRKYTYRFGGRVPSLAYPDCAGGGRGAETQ
# Summary of the method: as §1
# ELF3 = target: T11, ELF3 (Homo sapiens, UniProt P78545 1-371); conditions: protein: recombinant; tags: N-terminal GST; dsDNA, one strand shown
# T11 sequence: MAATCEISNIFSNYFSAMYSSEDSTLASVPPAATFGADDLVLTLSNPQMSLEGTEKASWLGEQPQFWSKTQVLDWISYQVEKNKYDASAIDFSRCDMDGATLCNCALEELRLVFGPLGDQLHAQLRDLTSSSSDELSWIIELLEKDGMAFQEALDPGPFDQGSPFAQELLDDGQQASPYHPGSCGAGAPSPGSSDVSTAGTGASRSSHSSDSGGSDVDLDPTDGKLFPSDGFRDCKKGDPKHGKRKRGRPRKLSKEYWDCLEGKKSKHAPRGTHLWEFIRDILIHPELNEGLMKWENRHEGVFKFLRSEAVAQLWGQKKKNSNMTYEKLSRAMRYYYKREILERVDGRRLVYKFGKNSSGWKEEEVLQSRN
# Summary of the method: as §1
# CRX = CRX (Homo sapiens, UniProt O43186 1-299); conditions: protein: recombinant; tags: N-terminal GST; dsDNA, one strand shown
# Chain of CRX (O43186 whole entry): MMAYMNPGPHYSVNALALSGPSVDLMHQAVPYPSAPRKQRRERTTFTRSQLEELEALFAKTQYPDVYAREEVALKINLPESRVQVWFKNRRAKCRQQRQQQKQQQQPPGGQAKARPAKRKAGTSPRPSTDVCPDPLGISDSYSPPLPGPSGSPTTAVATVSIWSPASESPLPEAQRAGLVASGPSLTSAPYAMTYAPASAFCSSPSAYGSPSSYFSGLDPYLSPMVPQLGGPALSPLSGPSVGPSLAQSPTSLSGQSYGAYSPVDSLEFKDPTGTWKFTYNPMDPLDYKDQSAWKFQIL
# Summary of the method: as §1
# ETV1 = ETV1 (Homo sapiens, UniProt P50549 1-477); conditions: protein: recombinant; tags: N-terminal GST; dsDNA, one strand shown
# Chain of ETV1 (P50549 whole entry): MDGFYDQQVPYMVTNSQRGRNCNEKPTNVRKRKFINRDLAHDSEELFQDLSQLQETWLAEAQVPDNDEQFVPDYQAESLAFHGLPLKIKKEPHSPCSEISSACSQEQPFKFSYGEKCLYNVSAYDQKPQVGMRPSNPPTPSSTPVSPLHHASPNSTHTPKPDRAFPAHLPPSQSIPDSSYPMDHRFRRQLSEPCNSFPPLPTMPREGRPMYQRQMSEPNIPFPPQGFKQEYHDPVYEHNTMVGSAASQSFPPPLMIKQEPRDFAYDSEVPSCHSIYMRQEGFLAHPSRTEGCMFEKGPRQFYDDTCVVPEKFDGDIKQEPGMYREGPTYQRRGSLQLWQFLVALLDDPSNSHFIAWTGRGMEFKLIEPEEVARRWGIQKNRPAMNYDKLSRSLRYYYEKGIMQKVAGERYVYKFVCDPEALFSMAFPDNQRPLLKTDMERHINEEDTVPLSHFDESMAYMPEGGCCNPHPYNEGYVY
# Summary of the method: as §1
sequence,measurement,setting,value
TTTCAG,binding signal,FLI1,"1.36 fold enrichment (6-mer frequency, TF over GST control)"
same,binding signal,ELK1,"1.19 fold enrichment (6-mer frequency, TF over GST control)"
same,binding signal,GABPA,"1.34 fold enrichment (6-mer frequency, TF over GST control)"
same,binding signal,ERG,"1.3 fold enrichment (6-mer frequency, TF over GST control)"
same,binding signal,ELF1,"1.31 fold enrichment (6-mer frequency, TF over GST control)"
same,binding signal,EHF,"1.34 fold enrichment (6-mer frequency, TF over GST control)"
same,binding signal,SPI1,"1.35 fold enrichment (6-mer frequency, TF over GST control)"
same,binding signal,SPIB,"1.24 fold enrichment (6-mer frequency, TF over GST control)"
same,binding signal,ELK3,"1.23 fold enrichment (6-mer frequency, TF over GST control)"
same,binding signal,FEV,"1.3 fold enrichment (6-mer frequency, TF over GST control)"
same,binding signal,ETV5,"1.28 fold enrichment (6-mer frequency, TF over GST control)"
same,binding signal,HSF1,"1.3 fold enrichment (6-mer frequency, TF over GST control)"
same,binding signal,SPIC,"1.14 fold enrichment (6-mer frequency, TF over GST control)"
same,binding signal,ELF4,"1.33 fold enrichment (6-mer frequency, TF over GST control)"
same,binding signal,ELK4,"1.38 fold enrichment (6-mer frequency, TF over GST control)"
same,binding signal,ETV2,"1.43 fold enrichment (6-mer frequency, TF over GST control)"
same,binding signal,ELF3,"1.24 fold enrichment (6-mer frequency, TF over GST control)"
same,binding signal,CRX,"1.31 fold enrichment (6-mer frequency, TF over GST control)"
same,binding signal,ETV1,"1.39 fold enrichment (6-mer frequency, TF over GST control)"
